Source: PubChem BioAssay (National Center for Advancing Translational Sciences (NCATS))
PI5P4K alpha inh = qHTS for Inhibitors of phosphatidylinositol 5-phosphate 4-kinase (PI5P4K) | Phosphatidylinositol 5-phosphate 4-kinase type-2 alpha (Homo sapiens), P48426 | PI5P4Kalpha enzyme, ADP-Glo luminescence, 60 min; active compounds read low | max response, % | 330,000 tested, 1.2% active; active = max response of -50% or lower; inconclusive = between -30% and -50%; inactive = -30% or higher; note: value at the top dose of about 77 µM; % is set by controls: 0 for no effect and ±100 for the full control effect
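Single end-point luminescence (ADP-Glo) quantified ADP from PI5P4Kalpha turnover; ATP 5 microM final, 1 h at RT, 0.1% CHAPS and 0.28 mM EGTA in HEPES pH 7.4.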
WRN inhibitor = qHTS for Inhibitors of WRN Helicase; WRN helicase unwinding, fluorescent forked duplex, kinetic; Potency, µM (doses to about 114 µM), inactives show at the highest dose activity change, negative = inhibition, most hits filed as inhibitors; 360,000 tested, 0.46% active; AID 651768, 2012; note: potency is the fitted concentration of half-maximal effect; % is set by controls: 0 for no effect and ±100 for the full control effect; nearly all actives have a fitted effect of over 55% in size
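Kinetic red-fluorescence monitoring (525/598 nm) tracks WRN helicase activity after 100 nM fluorophore-quencher forked duplex and 2 mM ATP are added to 20 nM enzyme pretreated 15 min at room temperature with compound.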
Pol iota inh = qHTS for Inhibitors of Polymerase Iota; DNA polymerase iota (Homo sapiens), Q9UNA4; Potency, µM (highest dose often 115 µM), without a hit: at the highest dose activity, negative = inhibition, usual class: inhibitors; Pol iota fluorescent replication assay, 10 min; 390,000 tested, 1% active; note: potency is the fitted concentration of half-maximal effect
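Fluorescent replication assay read twice, at 0 min and 10 min after adding 50 nM (final) substrate. Enzyme (10 nM) and compounds were first incubated 15 min at room temperature; enzyme-free buffer wells were negative controls.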
Pol beta inh = qHTS Assay for Inhibitors of DNA Polymerase Beta; P06746; Pol beta primer extension/strand displacement, fluorescence kinetic; Potency, µM (top dose mostly 114 µM), inactives show top-dose activity change, negative = inhibition, actives largely listed as inhibitors; 340,000 tested, 1.3% active; AID 485314, 2010; note: potency is the fitted concentration of half-maximal effect; % is set by controls: 0 for no effect and ±100 for the full control effect
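Curves were derived by four-parameter Hill fits of normalized qHTS data. The kinetic fluorescent primer-extension read was taken at 0 and 10 min after 50 nM substrate, following a 15 min room-temperature preincubation of 10 nM enzyme with compounds.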
POLK inh = qHTS for Inhibitors of Polymerase Kappa | DNA polymerase kappa (Homo sapiens), Q9UBT6 | purified Pol kappa, fluorescent DNA synthesis assay, 10 min | Potency, µM (doses to about 107 µM), for the others: at the highest dose activity, negative = inhibition, actives largely listed as inhibitors | 400,000 tested, 0.53% active | AID 588579, 2011; note: potency is the fitted concentration of half-maximal effect; % is set by controls: 0 for no effect and ±100 for the full control effect
Target sequence (Q9UBT6 whole entry, looked up): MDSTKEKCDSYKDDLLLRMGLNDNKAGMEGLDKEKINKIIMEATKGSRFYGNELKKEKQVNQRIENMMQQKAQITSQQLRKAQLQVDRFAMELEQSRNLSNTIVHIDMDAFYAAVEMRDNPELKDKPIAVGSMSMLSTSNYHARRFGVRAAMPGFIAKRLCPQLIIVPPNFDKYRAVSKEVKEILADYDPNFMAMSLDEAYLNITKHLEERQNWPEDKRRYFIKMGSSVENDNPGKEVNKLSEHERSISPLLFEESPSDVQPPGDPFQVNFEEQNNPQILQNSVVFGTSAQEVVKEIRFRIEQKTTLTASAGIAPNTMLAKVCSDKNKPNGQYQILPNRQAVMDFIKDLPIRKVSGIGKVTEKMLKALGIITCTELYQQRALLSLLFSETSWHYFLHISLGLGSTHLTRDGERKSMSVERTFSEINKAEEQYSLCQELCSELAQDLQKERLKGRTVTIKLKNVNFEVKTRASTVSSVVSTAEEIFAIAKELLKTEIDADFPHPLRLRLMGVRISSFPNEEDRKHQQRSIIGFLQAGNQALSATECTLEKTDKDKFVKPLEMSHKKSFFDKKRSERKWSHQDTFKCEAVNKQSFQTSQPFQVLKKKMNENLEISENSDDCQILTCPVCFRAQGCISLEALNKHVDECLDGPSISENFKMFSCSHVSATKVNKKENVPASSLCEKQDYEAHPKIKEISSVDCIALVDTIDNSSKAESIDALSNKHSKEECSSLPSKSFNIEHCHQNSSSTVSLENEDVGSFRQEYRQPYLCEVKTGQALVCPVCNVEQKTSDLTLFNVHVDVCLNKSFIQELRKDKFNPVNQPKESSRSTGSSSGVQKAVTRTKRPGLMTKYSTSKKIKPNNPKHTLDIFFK
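Inhibition of 10 nM Pol kappa is measured by a fluorescent read-out at 0 and 10 min following addition of 50 nM substrate (final), with a 15-min room-temperature compound preincubation.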
Pol eta inh = qHTS for Inhibitors of Polymerase Eta. DNA polymerase eta (Homo sapiens), Q9Y253. recombinant Pol eta, fluorescent DNA replication assay. Potency, µM (highest dose often 114 µM), inactives show at the highest dose activity change, negative = inhibition, usual class: inhibitors. 390,000 tested, 1.2% active; note: potency is the fitted concentration of half-maximal effect; % is set by controls: 0 for no effect and ±100 for the full control effect
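Pol eta (10 nM) was preincubated with compounds for 15 min at room temperature, after which fluorescent replication substrate (50 nM final) was added to start the reaction. Fluorescence was read kinetically at 0 and 10 min.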
* hit, by the source's call; ? = inconclusive; nt = no result shown; ! = repeats disagree; [ ] = remark or other dose. This is a sample that favours compounds with a hit; in the whole collection about 2.8% have one here. Unless noted, calls come from the whole dose curve; as a rule, active = well fitted curve in the direction sought with a large enough effect; inconclusive = small, poorly fitted or top-dose-only effect, or another doubt; inactive = no such curve, though single readings can be large; an effect the other way counts as inactive or inconclusive.

SMILES	PI5P4K alpha inh	WRN inhibitor	Pol iota inh	Pol beta inh	POLK inh	Pol eta inh
N#CC(C#N)=C1C=CC=CN1/C(=C\c1ccco1)C(=O)c1ccccc1	1	18µM*	-15%	29%	-5%	-18%
COc1ccc(-c2nnc(SCC(=O)N(C)Cc3ccccc3)o2)cc1OC	nt	nt	60%	-7%	-4%	79µM*
COc1cc(/C=C/C(=O)c2ccc3c(c2)OCO3)cc(Cl)c1O	-25	-3%[11.6 µM]	20µM*	40µM*	?	40µM*
CSCCC1C(C#N)=C(N)Oc2n[nH]c(-c3cccs3)c21 (stereo unspecified)	-65*	-20%[57.1 µM]	22%	3%	-12%	-13%
Cc1cccn2c(=O)c3cc(C#N)c(=NC(=O)c4cccs4)n(CC(C)C)c3nc12	1	0%	18%	-8%	6%	13%
Oc1ccccc1C1C=C(c2ccc3c(c2)OCO3)NC(c2cccc(F)c2)N1 (stereo unspecified)	nt	nt	?	nt	11%	nt
COC1=CC(=NCl)C=CC1=NCl	-62*	?	nt	nt	nt	nt
CCOc1ccc(NC(=O)CNC(=O)c2nn(-c3ccc(OC)c(OC)c3)c(=O)c3ccccc23)cc1	-4	-30%	?	-25%	-1%	-28%
COc1ccc(NC(=O)/C(Cl)=C(/Cl)S(=O)(=O)Cc2ccc(C)cc2)cn1	-7	50µM*	?	-1%	-6%	14µM*
CC1(C)Cc2c(C#N)c(N)n(-c3ccccc3)c(=S)c2CO1	0	0%	70%	-1%	-20%	-8%
O=C(O)c1cc(NS(=O)(=O)c2ccc(N3CCOCC3)c([N+](=O)[O-])c2)cc(C(=O)O)c1	-5	-18%	7%	-2%	-7%	4%
Cc1cc(C)cc(NC(=O)N2CCC(CN3CCc4ccccc4C3)CC2)c1	nt	nt	-6%	0%	1%	-13%
Cc1onc(-c2ccccc2Cl)c1C(=O)NCC(=O)O	0	-7%	5%	41%	-14%	2%
Cc1ccc(/C=C/C(=O)O)cc1S(=O)(=O)N1CCc2ccccc21	-76*	-5%[57.1 µM]	18%	49%	-10%	-8%
CCOC(=O)/C(N=Nc1sc(C(=O)OCC)c(C)c1C(=O)OCC)=C(\C)O	nt	nt	nt	1%	nt	nt
CCN1CCc2c(sc(NC(=O)c3ccc(S(=O)(=O)N4CCCC(C)C4)cc3)c2C(=O)OC)C1 (stereo unspecified)	nt	nt	-3%	36%	-7%[60.1 µM]	-8%
Nc1ccc(-c2nc3ccccc3[nH]2)cc1	0	-6%	23%	?	-1%	-21%
Cc1ccc(-n2c(SCc3cc(=O)n4ccsc4n3)nnc2-c2cccnc2)c(C)c1	nt	-9%[57.1 µM]	?	18µM*	-9%	4%
O=C(O)CCc1ccc(-c2ccc(F)cc2)n1CC(=O)O	0	-9%[57.1 µM]	?	-3%	-13%	11µM*
COc1cccc(CN2CC34CCC(CC3S2(=O)=O)O4)c1 (stereo unspecified)	nt	nt	3%	nt	-26%	nt
Cc1ccc(Cn2c(/C=C/c3ccco3)nc3ccccc32)cc1	-64*	-12%	-16%	?	-13%	-17%
CC(=O)c1ccc(N2CCN(C(=O)COc3ccc4c(c3)CCC4)CC2)cc1	?	-18%	79µM*	10µM*	?	56µM*
CC(CCC(C)C(C)(C)C)[C@@H]1CC[C@H]2C3C[C@H](OS(O)(=S)=S)[C@H]4C[C@H](OS(O)(=S)=S)[C@@H](OS(O)(=S)=S)C[C@]4(C)[C@H]3CC[C@]12C (stereo partly specified) (tested in a mixture with another compound)	?	16µM*	3.5µM*	nt	20µM*	3.5µM*
Cc1ccc(NC(=O)NC(=O)N(C(C)C)S(=O)(=O)c2ccc(C)cc2)cc1	3	2%	7%	89µM*	-10%	6%
CCN(CC)CCN1C(=O)c2cccc3cc(N)cc(c23)C1=O	2	13%[11.6 µM]	?	?	?	-15%
SMILES	PI5P4K alpha inh	WRN inhibitor	Pol iota inh	Pol beta inh	POLK inh	Pol eta inh
CCc1ccc(NC(=O)Cn2c(=O)ccc3cc(S(=O)(=O)N4CCCC4)ccc32)cc1	nt	nt	18%	7%	-2%[60.1 µM]	89µM*
CCOC(=O)C1CCN(C(c2ccc(C)cc2)c2sc3nc(-c4ccco4)nn3c2O)CC1 (stereo unspecified)	nt	nt	19%	1%	-5%[60.1 µM]	-13%
Cc1cc(C)c2oc(-c3ccc(C)c(NC(=S)NC(=O)/C=C/c4ccco4)c3)nc2c1	-16	-15%	-2%	20µM*	-5%	?
c1cc2c3c(c1)CCCN3CCC2	nt	nt	19%	nt	12%	nt
CCc1ccc(NC(=O)CCc2nc3sc4c(c3c(=O)[nH]2)CCCC4)cc1	?	-4%[11.6 µM]	?	nt	?	45µM*
Cc1nnc(NC(=O)CSC2=NN3CCCC(=O)N=C3S2)s1	-8	-7%	?	?	-27%	-17%
CO/N=C(\C(=O)N[C@@H]1C(=O)N2C(C(=O)O)=C(CSc3nc(=O)c(O)nn3C)CSC12)c1csc(N)n1 (stereo partly specified)	nt	nt	25µM*	14µM*	?	11µM*
COc1ccc(OC)c(CNC(=O)C2CCN(c3ncnc4c3nc3n4CCCCC3)CC2)c1	nt	nt	-7%	-2%	-9%	9%
COc1ccc(C2=NOC3(CC(=O)N(c4ccc5ccccc5c4)C3=O)C2)c(OC)c1 (stereo unspecified)	nt	-11%	?	50µM*	-44%	-23%
CC(/C=N/NC(=O)CSc1nc2ccccc2n1C)=C\c1ccco1	-29	-35%	56µM*	?	?	14µM*
O=C1c2ccccc2C(=O)N1CCc1csc(NNc2nc(CCN3C(=O)c4ccccc4C3=O)cs2)n1	-69*	-31%	?	25µM*	89µM*	?
O=C(O)CCc1ccc(-c2ccc(Cl)cc2)n1Cc1ccco1	nt	-18%	43%	?	-2%	?
CCOc1cc(N2CCOCC2)c(OCC)cc1NC(C)C(=O)N1CCN(CC)CC1 (stereo unspecified)	?	?	13µM*	?	?	-7%
O=c1cc(-c2ccccc2)nc2cc(-c3ccco3)[nH]n12	-8	2%	14%	50µM*	3%	-14%
COC(=O)c1ccccc1NC(=O)c1nc(-c2ccc(C)cc2)n2c1CCCCC2	nt	nt	-15%	-1%	-2%	-11%
Cc1cccc(C)c1NC(=O)Cn1c(=O)n(Cc2ccc(C(=O)NCc3ccco3)cc2)c(=O)c2sccc21	nt	nt	45µM*	45µM*	-21%	nt
COC(=O)c1ccc(NC(=O)CCc2nnc3ccc(NCc4ccco4)nn23)cc1	?	-5%[11.6 µM]	35µM*	?	?	?
Nc1nnc(CC(=O)N/N=C/c2ccc(-c3ccccc3Cl)o2)s1	-53*	-17%	19%	?	-10%	-12%
